An excerpt weighted towards active compounds, which were near 4.9% of everything screened.
MPTP block: blocks calcium-induced mitochondrial swelling; inhibition, % at 10 µM; isolated mouse mitochondria, Ca2+ swelling absorbance, 30 min; 360,000 tested, 1.4% active;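 active means inhibition of 50% or more, scaled per plate between neutral and stimulator controls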
HSF1 inhib: HSF1 inhibition | 300,000 tested, 0.77% active | NIH3T3-HGL HSE-luciferase, MG132-induced, luminescence 8 h; stronger effect = lower value | activity change, negative = inhibition, % at 7.5 µM (by protocol) | AID 2098;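 active means more than half of replicate wells show activity change below -50%, luminescence cut by over half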;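 further: luciferase reports HSF-1 transcriptional activity via heat shock element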
HSP90 inh: blocks HSP90-mediated luciferase refolding in reticulocyte lysate | Rabbit reticulocyte lysate, luciferase refolding luminescence, 3 h | inhibition, % at 5.6 µM | 290,000 tested, 0.91% active;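 active means inhibition above the screen-wide mean plus 3 SD, computed separately per campaign, cut at about 16% in these data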;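 further: inhibitors lower the luminescence because luciferase stays unfolded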
Platelet DG rel: modulates dense granule release in human platelets | 300,000 tested, 0.22% active | inhibition, %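 (compounds screened at 7.5 µM in platelet-rich plasma)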 | human platelet-rich plasma, SFLLRN dense granule ATP release, luminescence | AID 1663;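 active means mean replicate score, as percent of positive control, at or above 50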
dFosB activator: mouse delta FosB homodimer activation | purified delta FosB, TAMRA-CDK5 oligo fluorescence polarization; percent of positive-control signal above neutral wells | activation, % at 25 µM | 340,000 tested, 0.99% active;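 active means mean activation above about 17%, with every replicate also reaching it, limit read from the data, passing the limit was not always enough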
Target sequence (P13346 whole entry, looked up): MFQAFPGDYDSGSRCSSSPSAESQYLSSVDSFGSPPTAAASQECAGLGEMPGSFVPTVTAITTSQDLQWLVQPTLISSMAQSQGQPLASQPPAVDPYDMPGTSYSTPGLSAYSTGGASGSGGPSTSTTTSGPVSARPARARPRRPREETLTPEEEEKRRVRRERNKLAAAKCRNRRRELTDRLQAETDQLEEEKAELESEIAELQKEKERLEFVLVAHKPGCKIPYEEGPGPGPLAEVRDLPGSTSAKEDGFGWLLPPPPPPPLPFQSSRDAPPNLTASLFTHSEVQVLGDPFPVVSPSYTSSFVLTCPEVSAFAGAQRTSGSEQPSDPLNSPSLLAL
HSF1 activator: increases HSF-1 driven luciferase reporter signal; activation, % at 9 µM; 300,000 tested, 1.7% active; NIH3T3-HGL HSF-1 luciferase reporter, MG132, 8 h; 100% = twice DMSO control signal; AID 504408;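 active means mean replicate activation of at least 50% with a set share of replicates each reaching 50%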
Rh123 counter: membrane potential counter-screen of mitochondrial pore inhibitors; 5,000 tested, 78% active; shares compounds with MPTP block; isolated mitochondria, Rhodamine 123 fluorescence; AID 624504; inhibition, % at 10 µM; in the data active means inhibition above about 22%
MPTP swell DR: dose response confirmation of mitochondrial permeability transition pore inhibitors. shares compounds with MPTP block. isolated mitochondria swelling, absorbance. IC50, µM. 780 tested, 58% active; in the data active means IC50 below about 20 µM
MPTP counter DR: counter-screen for mitochondrial permeability transition pore inhibitors, dose response; shares compounds with MPTP block; isolated mitochondria counterscreen, fluorescence read-out; IC50, µM; 780 tested, 49% active; AID 651564; in the data active means IC50 below about 80 µM
Each line names hits and unclear results; the compound was inactive in the other large screens (follow-up assays come after a bar, where shown); ! = not confirmed by another sample.

Cc1ccc(C(=O)Nc2nc(=O)n(C(=O)CC(C)C)s2)cc1	MPTP block 58 | Rh123 counter 78
O=C(COc1ccc(C(=O)c2ccccc2)cc1)NC1CCCCCC1	MPTP block 53 | Rh123 counter 31
CCc1c(C)nc2ncnn2c1NCCc1ccc(OC)c(OC)c1	none
CCOC(=O)N1CCN(c2ccc(Cl)c(Cl)c2)CC1	none
O=C(OCC(=O)N1CCN(C(=O)c2ccco2)CC1)c1cccc(F)c1	none (no result: HSF1 inhib, HSP90 inh, Platelet DG rel, HSF1 activator)
O=C(Nc1c2c(nn1-c1ccccc1)CS(=O)(=O)C2)C1CC1	none (no result: HSF1 inhib, HSP90 inh, Platelet DG rel, dFosB activator, HSF1 activator)
CC(C)c1ccc(NC(=O)c2ccccc2NC(=O)C2CC=CCC2C(=O)O)cc1 (configuration not stated)	none (no result: HSF1 inhib, Platelet DG rel, HSF1 activator)
CC(C)c1ccc(/C=C/c2ccc(=O)n(C)n2)cc1	none
CC1(C)SC(=S)N(/N=C/c2ccccc2O)C1N(O)C(=O)Nc1ccccc1 (configuration not stated)	none
Cn1nccc1C(=O)Nc1sc2c(c1C#N)CCCC2	none
CCOc1cc(NC(=S)NCC2CCCO2)c(OCC)cc1NC(=O)CC(C)C (configuration not stated)	none
O=C1C2ON(c3ccccc3)C(c3ccncc3)C2C(=O)N1c1ccc(Br)cc1 (configuration not stated)	MPTP block 68.8 | Rh123 counter 21.8
CCOC(=O)C1(CCc2ccccc2)CCN(Cc2c(O)cccc2OC)CC1	MPTP block 62.3 | Rh123 counter 88.2
COc1ccc(NC(=O)c2ccccc2NS(=O)(=O)c2ccc(C)cc2)c([N+](=O)[O-])c1	none
Cc1cc2[nH]c(=O)cc(-c3ccccc3)n2n1	none
Oc1cc(Cl)cc(Cl)c1Cl	MPTP block 52 (no result: HSF1 inhib, HSP90 inh, Platelet DG rel, HSF1 activator) | Rh123 counter 80
CN(C)CCN(C(=O)c1ccc2c(c1)OCCO2)c1nc2ccc(Cl)cc2s1	none
Cc1ncc(CO)c(/C=N/NC(=O)c2ccc(O)cc2)c1O	none
COC(=O)Cn1c2ccc(F)cc2c2nc(C)sc21	none
CCCCn1c(NC(=O)c2ccc(F)cc2)c(C#N)c2nc3ccccc3nc21	none (no result: MPTP block, HSP90 inh, dFosB activator)
c1ccc2c(c1)oc1c(NCc3ccc4c(c3)OCO4)ncnc12	MPTP block 84 | Rh123 counter 110
c1ccc(Nc2nc(NCc3ccco3)c3ccccc3n2)cc1	MPTP block 76, dFosB activator inconclusive | Rh123 counter 91
O=C(Nc1cccnc1)Nc1cccc([N+](=O)[O-])c1	MPTP block 62.1 | Rh123 counter 88.5
CCC(=O)N1CCC1(C)C(=O)Nc1nccs1 (configuration not stated)	none (no result: HSF1 inhib, HSP90 inh, Platelet DG rel, dFosB activator, HSF1 activator)
Cc1sc2ncnc(NCC3(N4CCOCC4)CCCCC3)c2c1C	none
O=C(Nc1cccc(Cl)c1)NC1CCCCC1	MPTP block 83 | Rh123 counter 73
O=C(Nc1ccc2nc3n(c(=O)c2c1)CCCC3)c1ccccc1F	none
CN1CCC(=C2c3ccccc3Sc3ccccc32)CC1	MPTP block 92 (no result: HSF1 inhib, HSP90 inh, Platelet DG rel, HSF1 activator) | Rh123 counter inactive | MPTP swell DR 7.3 | MPTP counter DR inactive
CCCCn1c(O)c2n(c1=O)Cc1ccccc1N=C2c1ccc(OC)cc1	none (no result: HSF1 inhib, HSP90 inh, Platelet DG rel, dFosB activator, HSF1 activator)
Cn1nc(CC(=O)Nc2cccc3ncccc23)c2ccccc2c1=O	MPTP block 85.7 | Rh123 counter 24.9
O=C(Nc1cc(Cl)cc(Cl)c1)c1coc(=O)c(Br)c1	MPTP block 80.6 | Rh123 counter 86.9
COC(=O)c1cccc(NC(=S)NCCC2=CCCCC2)c1	none
CCOC(=O)c1c(-c2ccccc2)oc2ccc(OCC(O)CN(C)C)cc12 (configuration not stated)	MPTP block 98.8 | Rh123 counter inactive | MPTP swell DR 6.51 | MPTP counter DR inactive
CCOc1cc(CNCCO)cc(Br)c1OCc1ccc(Cl)cc1	MPTP block 90, dFosB activator inconclusive | Rh123 counter inactive | MPTP swell DR 3.8 | MPTP counter DR 61
COc1cccc(OCCNC(=O)CSc2ccc(C(F)(F)F)cc2[N+](=O)[O-])c1	MPTP block 76.2 | Rh123 counter 45.7
CCN(CC)S(=O)(=O)c1ccc2oc(SCC3CN=C(c4ccc(OC)cc4)S3)nc2c1 (configuration not stated)	MPTP block 56.2 | Rh123 counter inactive | MPTP swell DR 17.4 | MPTP counter DR 11.6
CC(=O)Nc1ccc(S(=O)(=O)NCCC(=O)OCC(=O)c2ccc(Br)cc2)cc1	MPTP block 59.3 (no result: HSP90 inh) | Rh123 counter 86.7
O=C(NC1C/C(=N/O)c2cc3c(cc21)OCO3)C(F)(F)F (configuration not stated)	MPTP block 145.0 | Rh123 counter inactive | MPTP swell DR inactive | MPTP counter DR inactive
N#CC1(NC(=O)CSc2nnc(-c3ccccc3F)o2)CCCCC1	none (no result: HSP90 inh)
COC(=O)c1sc(-c2ccc(Cl)cc2)cc1N	none
COc1ccc(-n2cc(CN[C@H]3CCCCNC3=O)c(-c3cccc(F)c3)n2)cc1	none
COc1cccc(CNC(=O)COC(=O)c2c(NC(C)=O)sc(C)c2C)c1	none (no result: HSF1 inhib, HSP90 inh, Platelet DG rel, HSF1 activator)
COCCNC(=S)N1CCC2CC1c1c(Cl)cccc12 (configuration not stated)	none (no result: HSF1 inhib, HSP90 inh, Platelet DG rel, dFosB activator, HSF1 activator)
O=C(c1cc(C2CC2)nn1-c1ccccc1)N1CCN(c2ccc(O)cc2)CC1	none (no result: HSF1 inhib, HSP90 inh, Platelet DG rel, HSF1 activator)
C(=NNc1ccc2ccccc2n1)c1ccccn1	none (no result: HSF1 inhib, HSP90 inh, Platelet DG rel, dFosB activator, HSF1 activator)
NC(=O)COC(=O)c1ccc2noc(-c3ccccc3)c2c1	none
O=C(CCCc1c[nH]c2ccccc12)N[C@@H](Cc1c[nH]c2ccccc12)C(=O)O	none
O=C(NCc1ccccc1F)Nc1ccc([N+](=O)[O-])cc1	MPTP block 94 | Rh123 counter 89
Cc1ccc(S(=O)(=O)NC(=O)c2cc(C)n(-c3ccc(N(C)C)cc3)c2C)cc1	MPTP block 84.6 | Rh123 counter 91.0
Cc1nc2ccc(NC(=O)c3cc(S(=O)(=O)N(C)c4ccccc4)ccc3Cl)cc2s1	MPTP block 106.6 | Rh123 counter 84.2
CC(C)(C)NC(=O)Nc1ccc(Br)cc1	MPTP block 58 | Rh123 counter 77

Screening data (PubChem)
